The values below come from PubChem BioAssay (NCATS).

Molecules are shown by their SMILES. Unmarked numbers belong to inactive results. Inconclusive results are not listed. The source made the active and inactive calls. Unless noted, the call rests on the fitted dose curve; in most records, active means well fitted curve in the direction sought with a large enough effect; inconclusive means small, poorly fitted or top-dose-only effect, or another doubt; inactive means no such curve, though single readings can be large; an effect the other way counts as inactive or inconclusive.

The target in assay [1] is Lysosomal acid glucosylceramidase (Homo sapiens) (UniProt P04062). The assay is described as follows: Glucocerebrosidase-p2 (AID 348; in the data active means potency below about 10 µM; further: potency means the concentration at half of the fitted maximal effect). As to conditions: purified GBA, blue fluorogenic substrate, 40 min. The method, boiled down: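 Compounds titrated from 0.6 nM upwards against 0.2 nM enzyme in pH 5.9 citric acid/KH2PO4, taurocholate, tween-20; blue fluorogenic substrate 80 uM, 40 min room temperature, stopped and read Ex 365/Em 440 for AC50.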
Lysosomal acid glucosylceramidase (Homo sapiens), sequence (P04062 whole entry, looked up): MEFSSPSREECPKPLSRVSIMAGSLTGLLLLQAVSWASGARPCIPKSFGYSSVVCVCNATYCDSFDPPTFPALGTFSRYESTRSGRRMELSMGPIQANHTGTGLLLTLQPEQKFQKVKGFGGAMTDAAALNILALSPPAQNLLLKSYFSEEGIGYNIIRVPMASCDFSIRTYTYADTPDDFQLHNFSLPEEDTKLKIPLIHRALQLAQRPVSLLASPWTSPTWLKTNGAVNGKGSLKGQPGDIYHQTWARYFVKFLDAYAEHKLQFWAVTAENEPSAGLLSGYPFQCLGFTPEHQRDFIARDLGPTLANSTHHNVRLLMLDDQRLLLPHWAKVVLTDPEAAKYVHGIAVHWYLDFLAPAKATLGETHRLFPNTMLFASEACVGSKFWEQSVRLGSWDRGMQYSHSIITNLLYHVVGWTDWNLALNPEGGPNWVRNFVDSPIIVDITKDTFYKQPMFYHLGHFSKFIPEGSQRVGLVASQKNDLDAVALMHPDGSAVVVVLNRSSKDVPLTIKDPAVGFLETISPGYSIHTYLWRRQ

Assay [2] can be described thus: AP1 Signaling Pathway (AID 357; active means well fitted curve in either direction with a large enough effect, not every such curve was filed as active; further: on the % scale 0 is the no-effect control and ±100 the full control effect). As to conditions: ME-180 AP-1-bla reporter, EGF-induced, beta-lactamase ratio, 5 h; at 7.69 µM (top of the series) unless noted. The method, boiled down: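 Cells are seeded overnight, exposed to compound titrations and an EC50 level of EGF for 5 hours at 37 °C, then loaded with CCF4 dye for 2.5 hours. Beta-lactamase activity under the AP-1 element is read as a blue/green ratio.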

Assay [3] has as its target Cytochrome P450 1A2 (Homo sapiens) (UniProt P05177). The assay is described as follows: p450-cyp1a2 (AID 410; calls by dose curve; further: potency means the concentration at half of the fitted maximal effect). As to conditions: recombinant CYP1A2, luciferin-ME demethylation, luminescence; series mostly up to 57 µM. In short, it runs like this: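 20nM CYP1A2 with 100uM Luciferin-ME (at Km) in 100mM KPO4; compound preincubated 10 min, NADPH regeneration added, 60 min at room temperature. Luciferin quantified by luminescence after detection reagent; normalized to 57 uM furafylline.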

The nature of assay [4]: NFAT Signaling Pathway (AID 444; active means well fitted curve in either direction with a large enough effect, not every such curve was filed as active;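 further: carbachol stimulus at about its EC50 of 1 µM final; on the % scale 0 is the no-effect control and ±100 the full control effect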). As to conditions: Jurkat NFAT-bla M1, carbachol, beta-lactamase ratio, 5 h; at 7.69 µM (top of the series) unless noted. The method, boiled down:
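Jurkat cells carrying an NFAT-driven β-lactamase reporter and co-transfected muscarinic M1 receptor were treated with compound plus carbachol (1 uM final, an EC50 level) for 5 h at 37 °C. CCF4 loading followed for 1 h at RT; 460/530 nm ratio gave %activity.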

Assay [5] can be described thus: Stat Signaling Pathway (AID 446; active means well fitted curve in either direction with a large enough effect, not every such curve was filed as active;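 further: ME-180 cervical cancer cells given 40 pM IL-6 alongside compound; SIE-controlled beta-lactamase reporter measured as 460/530 nm FRET emission ratio; on the % scale 0 is the no-effect control and ±100 the full control effect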). The note with it: ME-180 SIE beta-lactamase reporter, IL-6 stimulated, 5 h; at 7.69 µM (top of the series) unless noted. The method, boiled down:
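Reporter line: ME-180 cervical carcinoma, SIE-beta-lactamase. Treatment: compound with 40 pM IL-6, 5 hrs, 37 C, in low-serum OPTI-MEM with 10 mM HEPES pH 7.3. Detection: 460/530 nm fluorescence.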

Assay [6] deals with Glucocorticoid receptor (Homo sapiens) (UniProt P04150). The assay is described as follows: GR-GFP Redistribution (AID 450;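 active means compounds whose dose series gives a full or clear partial fitted curve of increased nuclear translocation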; further: potency means the concentration at half of the fitted maximal effect). As to conditions: U2OS GR-GFP nuclear translocation, laser cytometry, 2 h.
Glucocorticoid receptor (Homo sapiens), sequence (P04150 whole entry, looked up): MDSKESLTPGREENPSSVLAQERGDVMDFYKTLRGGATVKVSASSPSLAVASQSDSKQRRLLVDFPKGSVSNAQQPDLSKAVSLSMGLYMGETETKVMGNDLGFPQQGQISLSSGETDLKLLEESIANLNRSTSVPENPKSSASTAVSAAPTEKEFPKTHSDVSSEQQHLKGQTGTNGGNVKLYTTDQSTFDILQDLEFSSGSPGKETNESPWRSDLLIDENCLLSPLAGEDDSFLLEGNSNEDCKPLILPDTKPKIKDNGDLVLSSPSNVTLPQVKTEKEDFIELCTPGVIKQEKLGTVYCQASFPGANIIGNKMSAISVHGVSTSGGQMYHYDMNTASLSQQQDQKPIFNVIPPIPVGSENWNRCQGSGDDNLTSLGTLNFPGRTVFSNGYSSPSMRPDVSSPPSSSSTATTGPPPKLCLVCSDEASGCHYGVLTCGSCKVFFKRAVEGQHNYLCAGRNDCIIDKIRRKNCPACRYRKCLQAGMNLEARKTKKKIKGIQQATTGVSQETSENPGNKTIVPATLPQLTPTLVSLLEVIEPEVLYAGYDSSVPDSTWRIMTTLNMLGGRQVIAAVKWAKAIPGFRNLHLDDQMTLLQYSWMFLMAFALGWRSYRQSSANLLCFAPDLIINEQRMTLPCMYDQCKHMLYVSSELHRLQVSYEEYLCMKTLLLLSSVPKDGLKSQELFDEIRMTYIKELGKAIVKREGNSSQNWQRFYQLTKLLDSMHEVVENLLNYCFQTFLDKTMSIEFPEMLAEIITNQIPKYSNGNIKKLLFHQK
Assay [7] shares this target. In words: GR-EFC Redistribution (AID 451; calls by dose curve; further: potency means the concentration at half of the fitted maximal effect). As to conditions: CHO-K1 GR-EFC translocation, beta-gal luminescence, 2 h. The method, boiled down:
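CHO-K1 cells stably expressing nuclear-localized β-gal enzyme acceptor and GR fused C-terminally to the enzyme donor fragment; ligand-driven nuclear translocation restores β-gal by complementation. Compounds titrated up to 46 uM final, 2 h at 37 °C; luminescence read.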

Assay [8] addresses Mitogen-activated protein kinase 10 (Mus musculus) (UniProt Q61831). The assay is described as follows: JNK3 AlphaScreen Assay (AID 530; active means well fitted curve in either direction with a large enough effect, not every such curve was filed as active;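 further: kinase came from lysate of stimulated human HepG2 cells; signal reports phosphorylation of biotinylated GST-cJun 1-79 at Ser73 with 10 µM ATP; on the % scale 0 is the no-effect control and ±100 the full control effect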). As to conditions: JNK3 lysate, c-Jun phosphorylation; series mostly up to 57.1 µM. In short, it runs like this:
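Inhibitors reduce antibody binding to phosphorylated biotin-cJun, lowering AlphaScreen luminescence. Lysates from HepG2 cells pre-activated by IL-1beta plus TNF-alpha supplied JNK3; compounds were titrated.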

The target of assay [9] is 3',5'-cyclic-AMP phosphodiesterase 4B (Homo sapiens) (UniProt Q07343). In words: qHTS Assay for Inhibitors of PDE-IV (AID 607; active means well fitted activation curve with a large enough effect in the main read-out, with a control signal flat, not every such curve was filed as active; further: % of control where 0% means no effect). The note with it: HEK293 ACTOne CNG channel cells, membrane potential fluorescence; series mostly up to 22.9 µM. In short, it runs like this:
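Cell-based read-out of cAMP via a modified cyclic nucleotide-gated channel and membrane potential dye (535/590 nm) in HEK293 cells expressing PDE4 endogenously. Compounds tested up to 22.9 uM final; 100 uM RO 20-1724 reference.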

Assay [10] concerns the target Cytochrome P450 3A4 (Homo sapiens) (UniProt P08684). The assay is described as follows: qHTS Assay for Activators of Cytochrome P450 3A4 (AID 885). Further: nearly all actives have a fitted effect of over 65% in size. As to conditions: recombinant CYP3A4, Luciferin-PPXE luminescence, 60 min; series mostly up to 57.1 µM. In short, it runs like this:
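Signal was normalized against complete inhibition by 57 uM ketoconazole. The reaction used 20nM CYP3A4 with 25uM Luciferin-PPXE, 10-min compound preincubation and a 60-min NADPH-supported step at RT.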

Assay [11] deals with Dual specificity protein kinase CLK4 (Homo sapiens) (UniProt Q9HAZ1). In words: qHTS Assay for Inhibitors of CDC-like Kinase 4 (Kinase-Glo Assay) (AID 1770). Further: on the % scale 0 is the no-effect control and ±100 the full control effect; nearly all actives have a fitted effect of over 65% in size. As to conditions: recombinant Clk4, Kinase-Glo ATP depletion luminescence; series mostly up to 66.7 µM. In short, it runs like this:
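Clk4 25 nM, RS peptide 100 uM, ATP 1 uM, pH 7.5 Tris, 10 mM MgCl2, 2.5 mM DTT; 4.5 h RT; ATP depletion read by Kinase-Glo luminescence.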
A general note: qHTS replaces the single test concentration by a dilution series.

Assay [12] has the same target. The assay is described as follows: qHTS Assay for Inhibitors of CDC-like Kinase 4 (ADP-Glo Assay) (AID 1771). Further: on the % scale 0 is the no-effect control and ±100 the full control effect; nearly all actives have a fitted effect of over 70% in size. The note with it: recombinant CLK4, ADP-Glo luminescence; series mostly up to 80 µM. The method, boiled down:
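25 nM Clk4 with 100 uM RS repeat peptide and 1 uM ATP (final) in buffer with 2 mM MgCl2, 0.5 mM EGTA, 2.5 mM DTT, 0.01% Triton X-100; 1 h at room temperature; ADP-Glo luminescence for ADP formed.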

For assay [13] the target is unchanged. In words: qHTS Assay for Inhibitors of CDC-like Kinase 4 (ADP-FP Assay) (AID 1795).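 Further: recombinant human CLK4 phosphorylating RS repeat peptide at 1 µM ATP; on the % scale 0 is the no-effect control and ±100 the full control effect; nearly all actives have a fitted effect of over 60% in size.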 As to conditions: Transcreener ADP fluorescence polarization; series mostly up to 50 µM. In short, it runs like this: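 Kinase activity was followed as ADP output, converted from fluorescence polarization with a calibration curve. Reactions ran one hour at low ATP (1 uM) with RS peptide substrate.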

Assay [14] deals with Ubiquitin carboxyl-terminal hydrolase 1 (Homo sapiens) (UniProt O94782). In words: Inhibitors of USP1/UAF1: Pilot qHTS (AID 504865).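 Further: rhodamine fluorescence freed from ubiquitin-rhodamine substrate followed over time; top concentration of the series differs between compounds; on the % scale 0 is the no-effect control and ±100 the full control effect; nearly all actives have a fitted effect of over 35% in size.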 The note with it: purified USP1/UAF1, Ub-rhodamine cleavage fluorescence; series mostly up to 54.9 µM. In short, it runs like this: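 Enzyme-free wells gave the negative control, while test wells held 1nM USP1/UAF1 preincubated with compound for 15 min at room temperature. Ub-Rho at 150nM final started the reaction, and fluorescence at 480/540 nm was recorded kinetically.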
Ubiquitin carboxyl-terminal hydrolase 1 (Homo sapiens), sequence (O94782 whole entry, looked up): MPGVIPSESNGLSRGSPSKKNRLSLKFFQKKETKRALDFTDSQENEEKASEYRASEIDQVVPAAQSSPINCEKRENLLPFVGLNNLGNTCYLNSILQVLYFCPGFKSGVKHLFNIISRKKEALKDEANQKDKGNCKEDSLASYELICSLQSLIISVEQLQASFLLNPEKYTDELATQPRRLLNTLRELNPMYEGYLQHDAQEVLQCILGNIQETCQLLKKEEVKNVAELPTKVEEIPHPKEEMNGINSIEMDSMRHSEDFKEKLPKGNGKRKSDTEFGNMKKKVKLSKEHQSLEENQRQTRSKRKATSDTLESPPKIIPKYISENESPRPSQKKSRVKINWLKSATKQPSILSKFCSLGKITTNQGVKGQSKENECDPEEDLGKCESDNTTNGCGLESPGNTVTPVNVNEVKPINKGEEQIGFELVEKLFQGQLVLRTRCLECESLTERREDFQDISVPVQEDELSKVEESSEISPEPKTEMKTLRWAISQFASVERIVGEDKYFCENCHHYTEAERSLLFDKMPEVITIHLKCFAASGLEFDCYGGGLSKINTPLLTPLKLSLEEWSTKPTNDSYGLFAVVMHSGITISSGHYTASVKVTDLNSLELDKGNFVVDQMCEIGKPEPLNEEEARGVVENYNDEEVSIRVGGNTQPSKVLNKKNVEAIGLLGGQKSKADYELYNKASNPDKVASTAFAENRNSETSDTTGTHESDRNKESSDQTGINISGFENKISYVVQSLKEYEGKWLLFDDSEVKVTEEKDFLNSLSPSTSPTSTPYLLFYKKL

The nature of assay [15]: Primary qHTS for small molecule stabilizers of the endoplasmic reticulum resident proteome: Secreted ER Calcium Modulated Protein (SERCaMP) assay (AID 1508630). Further: on the % scale 0 is the no-effect control and ±100 the full control effect. The note with it: SH-SY5Y GLuc-SERCaMP (Gaussia luciferase released on ER calcium loss) secretion, thapsigargin, luminescence; series mostly up to 38.4 µM. The method, boiled down:
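GLuc-SERCaMP-expressing SH-SY5Y cells, pretreated 16 h with compound, are challenged with thapsigargin to empty ER calcium stores; after 4 h, coelenterazine is added directly to the medium and luminescence is imaged.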

Assay [16] addresses Cytochrome P450 3A4 (Homo sapiens) (UniProt P08684). The assay is described as follows: qHTS Assay for Inhibitors and Substrates of Cytochrome P450 3A4 (AID 884). Further: potency means the concentration at half of the fitted maximal effect; nearly all actives have a fitted effect of over 50% in size. As to conditions: recombinant CYP3A4, Luciferin-PPXE luminescence; series mostly up to 57.1 µM. In short, it runs like this:
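20 nM human CYP3A4 with 25 uM Luciferin-PPXE (at KM) in 200 mM KPO4, preincubated 10 min with compound; NADPH regeneration started a 60 min RT reaction. Luciferin detected by luminescence, normalized to 57 uM ketoconazole as full inhibition.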

Assay [17] addresses Cytochrome P450 2C19 (Homo sapiens) (UniProt P33261). In words: qHTS Assay for Inhibitors and Substrates of Cytochrome P450 2C19 (AID 899). Further: potency means the concentration at half of the fitted maximal effect; nearly all actives have a fitted effect of over 60% in size. As to conditions: recombinant CYP2C19, luciferin-H EGE luminescence; series mostly up to 57.1 µM. In short, it runs like this: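 NADPH-dependent conversion of Luciferin-H EGE (10uM, at KM) by 5nM enzyme in 50mM KPO4, 60 min at 37C following 10 min compound preincubation. Stopped with luciferin detection buffer; luminescence read after 20 min.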

Cytochrome P450 1A2 (Homo sapiens), sequence (P05177 whole entry, looked up): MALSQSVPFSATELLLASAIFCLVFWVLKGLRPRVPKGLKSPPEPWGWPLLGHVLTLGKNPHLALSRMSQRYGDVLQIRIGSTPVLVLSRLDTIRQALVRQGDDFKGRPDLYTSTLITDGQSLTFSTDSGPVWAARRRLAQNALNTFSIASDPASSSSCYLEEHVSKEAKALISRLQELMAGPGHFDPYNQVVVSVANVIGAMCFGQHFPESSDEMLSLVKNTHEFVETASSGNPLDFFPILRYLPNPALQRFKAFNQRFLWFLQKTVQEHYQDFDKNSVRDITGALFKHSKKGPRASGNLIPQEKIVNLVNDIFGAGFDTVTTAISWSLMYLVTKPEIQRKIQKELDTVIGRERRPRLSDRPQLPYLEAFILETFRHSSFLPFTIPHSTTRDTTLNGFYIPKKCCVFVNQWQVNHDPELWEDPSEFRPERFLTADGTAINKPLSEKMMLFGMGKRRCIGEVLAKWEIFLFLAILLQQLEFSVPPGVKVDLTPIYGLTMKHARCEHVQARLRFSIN
Dual specificity protein kinase CLK4 (Homo sapiens), sequence (Q9HAZ1 whole entry, looked up): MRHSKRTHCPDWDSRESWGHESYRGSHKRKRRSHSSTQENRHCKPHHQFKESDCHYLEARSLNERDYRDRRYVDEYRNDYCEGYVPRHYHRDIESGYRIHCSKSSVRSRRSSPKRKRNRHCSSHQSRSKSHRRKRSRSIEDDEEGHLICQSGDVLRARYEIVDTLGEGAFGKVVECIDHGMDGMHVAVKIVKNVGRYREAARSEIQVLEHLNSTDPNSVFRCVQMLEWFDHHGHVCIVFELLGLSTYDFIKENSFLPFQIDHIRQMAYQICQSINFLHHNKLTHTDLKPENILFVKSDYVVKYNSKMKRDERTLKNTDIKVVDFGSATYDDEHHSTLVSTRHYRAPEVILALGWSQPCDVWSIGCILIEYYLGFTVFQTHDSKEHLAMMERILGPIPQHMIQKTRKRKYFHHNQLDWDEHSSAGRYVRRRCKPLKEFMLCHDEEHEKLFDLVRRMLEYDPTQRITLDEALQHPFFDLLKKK
3',5'-cyclic-AMP phosphodiesterase 4B (Homo sapiens), sequence (Q07343 whole entry, looked up): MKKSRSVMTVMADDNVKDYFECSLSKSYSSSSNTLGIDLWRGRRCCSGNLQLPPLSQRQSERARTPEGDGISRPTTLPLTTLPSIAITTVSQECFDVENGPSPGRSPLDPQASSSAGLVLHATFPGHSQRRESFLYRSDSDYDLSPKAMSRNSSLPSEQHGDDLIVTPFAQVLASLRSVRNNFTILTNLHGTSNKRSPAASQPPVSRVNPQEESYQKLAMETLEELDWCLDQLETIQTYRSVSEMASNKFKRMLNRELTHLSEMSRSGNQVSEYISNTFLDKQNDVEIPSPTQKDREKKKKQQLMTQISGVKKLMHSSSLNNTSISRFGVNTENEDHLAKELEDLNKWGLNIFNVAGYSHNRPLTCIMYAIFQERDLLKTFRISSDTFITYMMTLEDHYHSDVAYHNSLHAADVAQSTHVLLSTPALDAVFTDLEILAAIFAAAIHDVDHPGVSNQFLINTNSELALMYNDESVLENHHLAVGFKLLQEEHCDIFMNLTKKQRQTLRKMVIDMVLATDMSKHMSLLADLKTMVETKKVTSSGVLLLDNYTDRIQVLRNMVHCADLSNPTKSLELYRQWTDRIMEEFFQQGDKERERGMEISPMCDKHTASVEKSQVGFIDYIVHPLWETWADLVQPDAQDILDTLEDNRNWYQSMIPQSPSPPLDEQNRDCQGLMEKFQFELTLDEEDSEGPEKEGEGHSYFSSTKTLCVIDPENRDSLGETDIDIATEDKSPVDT
Cytochrome P450 3A4 (Homo sapiens), sequence (P08684 whole entry, looked up): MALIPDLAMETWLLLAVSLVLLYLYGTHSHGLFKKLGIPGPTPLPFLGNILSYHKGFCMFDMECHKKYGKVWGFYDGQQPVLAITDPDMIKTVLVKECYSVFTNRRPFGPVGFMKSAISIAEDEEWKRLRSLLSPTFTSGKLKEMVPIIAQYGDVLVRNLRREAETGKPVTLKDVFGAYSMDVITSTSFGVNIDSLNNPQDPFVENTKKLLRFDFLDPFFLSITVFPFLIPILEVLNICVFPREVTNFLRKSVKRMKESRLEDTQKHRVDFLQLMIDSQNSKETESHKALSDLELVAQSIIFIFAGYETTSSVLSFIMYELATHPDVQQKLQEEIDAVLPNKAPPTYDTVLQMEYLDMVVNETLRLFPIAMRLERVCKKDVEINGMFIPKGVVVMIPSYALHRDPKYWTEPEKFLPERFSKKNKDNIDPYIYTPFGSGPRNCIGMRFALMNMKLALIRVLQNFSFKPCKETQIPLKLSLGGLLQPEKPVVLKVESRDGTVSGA
Cytochrome P450 2C19 (Homo sapiens), sequence (P33261 whole entry, looked up): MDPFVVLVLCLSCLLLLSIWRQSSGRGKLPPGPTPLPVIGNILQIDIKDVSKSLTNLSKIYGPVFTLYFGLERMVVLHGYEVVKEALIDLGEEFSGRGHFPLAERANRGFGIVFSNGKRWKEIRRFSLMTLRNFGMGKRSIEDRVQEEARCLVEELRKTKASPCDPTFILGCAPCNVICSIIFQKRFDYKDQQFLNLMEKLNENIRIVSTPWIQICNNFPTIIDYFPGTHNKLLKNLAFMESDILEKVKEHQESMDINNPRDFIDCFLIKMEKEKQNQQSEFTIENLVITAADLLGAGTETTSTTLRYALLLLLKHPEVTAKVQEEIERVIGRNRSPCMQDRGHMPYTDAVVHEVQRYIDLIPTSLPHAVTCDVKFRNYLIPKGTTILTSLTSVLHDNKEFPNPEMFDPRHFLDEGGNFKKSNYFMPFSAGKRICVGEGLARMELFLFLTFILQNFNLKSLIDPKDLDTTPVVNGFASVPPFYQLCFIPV

`Cc1noc(C)c1-c1nccc(N(C)C)n1`: the Potency in assay [1] was above 11.4 µM; in assay [3], 0.631 µM (active); in assay [6] it was above 46 µM; in assay [7], above 46 µM. Besides, the activity change, negative = inhibition was 2.07% in assay [2] and -4.83% in assay [4]. Further, in assay [5], the activity, negative = inhibition is 15.8%. The Potency result in assay [8], in assay [9], in assay [10], in [11], in assay [12] and in assay [13] was “inactive” each time. Also, the Potency entry in [14] was “inactive”. Moreover, the result in assay [15] was inactive.
In the case of `NC(=O)c1ccccc1-c1nc(-n2ccnc2)c2ccccc2n1`, the Potency in [1] was above 11.4 µM; in [3] it was 2.51 µM (active); in assay [6], above 46 µM; in assay [7], above 46 µM; in assay [16] it was 3.98 µM (active). The activity change, negative = inhibition is 11.1% in assay [2] and -3.23% in [4]. Also, the activity, negative = inhibition in [5] is -1.41%. The Potency result in assay [8], in assay [9], in [10], in [11], in assay [12] and in assay [13] was “inactive” throughout. Also, in [14], the Potency result is “inactive”. Also, in assay [15], the outcome was inactive.
Turning to `N#Cc1cccc(-c2cncnc2NCc2ccccc2)c1`, the Potency in assay [1] is above 11.4 µM; in [3] it was 5.01 µM (active); in assay [6] it was above 46 µM; in assay [7] it was above 46 µM; in [16] it was 1.26 µM (active); in [17] it was 7.94 µM (active). Besides, the activity change, negative = inhibition in [2] is 1.22%; in assay [4] it was 2.64%. In assay [5], the activity, negative = inhibition was -1.62%. Further, the Potency result in assay [8], in assay [9], in assay [10], in assay [11], in assay [12] and in [13] was “inactive” throughout. Also, in [14], the Potency result is “inactive”. Further, the outcome in assay [15] was inactive.
`CNc1ncncc1-c1ccccc1C`: the Potency in [1] is above 11.4 µM; in [3], 12.6 µM (active); in assay [6], above 46 µM; in assay [7], above 46 µM; in assay [16] it was 0.631 µM (active). For the same molecule, the results for the activity change, negative = inhibition in assay [2] and in [4] were 7.16% and 9.64%, respectively. Also, the activity, negative = inhibition in assay [5] was 2.49%. Moreover, the Potency result in assay [8], in [9], in assay [10], in [11], in [12] and in assay [13] was “inactive” throughout. Moreover, in assay [14], the Potency entry is “inactive”. Further, the outcome in assay [15] was inactive.
As for `Cc1cccc(CNc2ncncc2-c2cccnc2)c1`, the Potency is above 11.4 µM in assay [1]; 0.794 µM (active) in [3]; above 46 µM in assay [6]; above 46 µM in assay [7]; 0.631 µM (active) in [16]. Besides, the activity change, negative = inhibition was 11.8% in assay [2] and 12% in assay [4]. Besides, the activity, negative = inhibition in [5] was 10.4%. The Potency result in assay [8], in assay [9], in [10], in assay [11], in assay [12] and in [13] was “inactive” in each case. The Potency result in assay [14] was “inactive”. Moreover, the outcome in assay [15] was inactive.
